In ChEMBL document CHEMBL3433997, “St. Jude Leishmania screening dataset” (2016) one finds inhibition data, which are given here for 40 compounds.

The first experiment has as its target Hexose transporter 1 (Plasmodium falciparum) (UniProt O97467). The experiment in a line: ST_JUDE_LEISH: Cytotoxicity at 2uM final concentration against transgenic Leishmania Mexicana promastigotes LmPfHT that are glucose transport deficient and complemented with the Plasmodium falciparum hexose transporter. Activity is measured by DNA content using SYBR green in vitro. It is filed as functional.
`CN1CCC(Oc2ccc(CN3CC[C@H](NC(=O)c4ccc(Cl)c(Cl)c4)C3)cc2Cl)C1` (stereo partly drawn): the inhibition (commonly the relative decrease from the control value, in per cent) was determined as 16%.

In the case of `C[C@@H]1CN(C(c2cccc(O)c2)c2cccc(C(=O)N(C)c3cccc(F)c3)c2)[C@@H](C)CN1C(c1cccc(O)c1)c1cccc(C(=O)N(C)c2cccc(F)c2)c1` (stereo partly drawn), the inhibition came out at 2.73%.

With `CC(C)(C)c1ccc(N2C(N)=NC(N)=NC2(C)C)cc1`, the inhibition came out at 0.01%.

A further experiment addresses Glucose transporter (Leishmania mexicana) (UniProt O61059). Nature of the experiment: ST_JUDE_LEISH: Cytotoxicity at 2uM final concentration against transgenic Leishmania Mexicana promastigotes LmGT2 that are glucose transport deficient and complemented with the L. Mexicana glucose transporter 2. Activity is measured by DNA content using SYBR green in vitro. Format: functional.
Regarding `O=C(Nc1ccc(C(=O)N(Cc2ccc3c(c2)OCO3)C2CCCC2)cc1)c1cccs1`, the inhibition was -2.85%.

As to `COc1ccc2nccc(NCC3(O)CCN(CC(O)c4ccc5c(c4)NC(=O)CS5)CC3)c2n1` (stereo not drawn), the inhibition stood at 2.58%.

Take `CC(C)CNC(=S)N1CCCN(c2nc3ccc(Cl)cc3s2)CC1`: the inhibition is 0.2%.

`Nc1cccc(CNCc2ccc(-c3ccc(-c4nc5cc(C(F)(F)F)ccc5[nH]4)s3)cc2)c1`: the inhibition amounted to 0.65%.

For the compound `O=C(Nc1ccc(Cn2nc(Cl)c(N3CCCNCC3)cc2=O)cc1)c1ccc(-c2ccccc2)cc1`, the inhibition stood at 4.52%.

Take `CCCN(Cc1nnc(-c2cccs2)o1)C(=O)CSc1nnnn1-c1ccc(C)c(C)c1`: the inhibition is 9.19%.

Turning to `CCCCCOc1ccc(/N=C2\C=C(O)C(=O)c3ccccc32)cc1`, the inhibition stood at 2.17%.

For the compound `CC(=O)Nc1cc(C(=O)Nc2cccc(-c3cccc(-c4nc5cccc(C)c5[nH]4)c3)c2)ccc1C`, the inhibition turned out to be 1.31%.

Turning to `CSCCC(C(=O)O)N1C(=O)c2ccccc2C1=O` (stereo not drawn), the inhibition is 0.77%.

Consider `Cc1noc(-c2ccc(O)cc2O)c1-c1ccc2c(c1)OCCCO2`, for which the inhibition was found to be 0.22%.

`O=C(NCCCCCN1CCC(c2c[nH]c3ccccc23)CC1)c1ccc(Cl)c(Cl)c1`: the inhibition stood at 2.52%.

For `CCOc1ccc(-n2nc3c(Cl)nnc(-c4ccccc4)c3c2-c2ccccc2)cc1`, the inhibition worked out at 0.01%.

As to `CCc1sc(N2CCN(C)CC2)nc1C(=O)Nc1ccc(F)cc1C(F)(F)F`, the inhibition was -0.43%.

In the case of `COc1ccc(-n2ccnc2SCC(=O)Nc2cccc(C(F)(F)F)c2)c(OC)c1`, the inhibition is -0.9%.

As to `O=C(Nc1cccc(CN2CCN(Cc3cccc(O)c3)CC2)c1)c1cc2ccccc2s1`, the inhibition came out at 3.74%.

As for `CCNc1nc(OCC(F)(F)F)nc(N(c2ccccc2)c2ccccc2)n1`, the inhibition was found to be 1.04%.

Turning to `C=C(C)Cn1cc(C2CCN(CCCCNC(=O)c3sc(-c4ccc(Cl)cc4Cl)nc3CO)CC2)c2ccccc21`, the inhibition worked out at 0.05%.

For the compound `ON=C(c1nc2ccccc2[nH]1)c1nc2ccccc2[nH]1`, the inhibition was 0.76%.

Turning to `Cc1cc(NC(=O)c2sc3ccccc3c2O)no1`, the inhibition was 0.64%.

As for `Cc1cccc2nc(-c3ccc(-c4cccc(NC(=O)CCc5c[nH]cn5)c4)s3)[nH]c12`, the inhibition is 1.67%.

Take `COc1ccc(-n2ccnc2SCC(=O)Nc2cc(Cl)ccc2OC)c(OC)c1`: the inhibition amounted to 4.9%.

As for `Cc1cc(NC(=O)c2ccc(-c3ccccc3)cc2)no1`, the inhibition stood at 4.2%.

As for `O=C(C=CC(=O)N1CCCCC1)NCc1ccccc1`, the inhibition turned out to be 2%.

As to `CCC(N)(C#Cc1ccc(-c2c(C)[nH]c(C)c(Br)c2=O)cc1)CC`, the inhibition was 0.36%.

Take `COc1cc(CNCCCCCCNCc2cc(OC)cc3ccccc23)c2ccccc2c1`: the inhibition was 10.4%.

As to `CCCC(C)Nc1nc(C)cc(N[C@@H](Cc2ccccc2)C(=O)NCc2ccc(C)cc2)n1` (stereo partly drawn), the inhibition was 4.86%.

With `CC(Cc1ccc(NC(=O)c2ccc(CNCCCCc3ccccc3)cc2)cc1)NCCc1cccc(Cl)c1` (stereo not drawn), the inhibition was determined as 105%.

With `Clc1ccc2c(NN=Cc3ccco3)ccnc2c1`, the inhibition came to 0.47%.

On to `CC1CC(NCCCNc2cc(=O)c3ccccc3[nH]2)c2c1cc(Cl)c(Cl)c2Cl` (stereo not drawn), for which the inhibition is 2.54%.

For the compound `COc1ccc(C(=O)CC(=O)c2ccc(OC)cc2OC)c(OC)c1`, the inhibition is 4.43%.

Regarding `Cc1cc(=O)[nH]c(-n2nc(C)cc2NC(=O)CC(c2ccccc2)c2ccccc2)n1`, the inhibition is -1.63%.

On to `N=C(N)NC(=O)Nc1ccc(Cl)c(C(F)(F)F)c1`, for which the inhibition came to 1.44%.

With `Cc1cc(NC(=O)Nc2ccc(C(C)C)cc2)c2ccccc2n1`, the inhibition is -0.45%.

Turning to `CCC(CC)n1c(COC)cc2c3c(N)nc(N)nc3ccc21`, the inhibition is 37.3%.

Consider `O=C1C[C@@H]([S+]([O-])Cc2nccs2)N1CCOCCCCCCc1ccc(Cl)cc1` (stereo partly drawn), for which the inhibition was 9.2%.

For `c1ccc2c(c1)cc(CNCCCN1CCN(CCCNCc3cc4ccccc4c4ccccc34)CC1)c1ccccc12`, the inhibition was -0.41%.

For `Cn1c2ccccc2c2c3ccccc3c(CNC(CO)(CO)CO)cc21`, the inhibition came out at 6.67%.

On to `CN1CCC(Oc2ccc(CN3CC[C@H](NC(=O)c4ccc(Cl)c(Cl)c4)C3)cc2Cl)C1` (stereo partly drawn), for which the inhibition was determined as 3.89%.

For `C[C@@H]1CN(C(c2cccc(O)c2)c2cccc(C(=O)N(C)c3cccc(F)c3)c2)[C@@H](C)CN1C(c1cccc(O)c1)c1cccc(C(=O)N(C)c2cccc(F)c2)c1` (stereo partly drawn), the inhibition amounted to 2.45%.

Consider `CC(C)(C)c1ccc(N2C(N)=NC(N)=NC2(C)C)cc1`, for which the inhibition amounted to 1.34%.
